A selection: hits, their analogues and other compounds. The true share with any hit is near 1.3%.
SARS 3CLpro inh: SARS-CoV 3CLpro protease inhibitors, primary screen, biochemical, quenched FRET. Replicase polyprotein 1ab (Severe acute respiratory syndrome coronavirus), P0C6X7. recombinant SARS-CoV 3CLpro, quenched FRET peptide cleavage. inhibition, % at 6 µM. actives 0.14% (n = 290,000); in the data active = inhibition above about 12%
MazF activator: activators of E. coli MazEF toxin-antitoxin RNase, primary screen, biochemical, fluorescence, uHTS. Endoribonuclease toxin MazF (Escherichia coli (strain K12)), P0AE70. FAM/BHQ RNA-DNA oligo cleavage fluorescence, 5 h. activation, % at 20 µM. actives 0.32% (n = 350,000). AID 504720, 2011; in the data active = activation above about 50%
Target sequence (P0AE70 whole entry, looked up): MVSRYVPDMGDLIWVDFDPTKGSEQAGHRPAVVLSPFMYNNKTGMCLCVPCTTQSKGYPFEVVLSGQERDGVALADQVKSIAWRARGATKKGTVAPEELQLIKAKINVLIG
ugtP null kill: growth inhibition of ugtP-null S. aureus, primary screen, RN4220 ugtP deletion, OD600; 16 h; growth inhibition, % (test concentration not listed); AID 1259309, 2017; actives 0.54% (n = 330,000); in the data active = growth inhibition above about 68%;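 also: plate controls were untreated wells for no effect and antibiotic for full effect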
Sa RN4220 lethal: growth inhibition of S. aureus RN4220, primary screen, OD600. 16 h. inhibition, % (no concentration beside the values). actives 0.33% (n = 330,000); in the data active = inhibition above about 85%;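 also: plate controls were untreated cells for no effect and reference antibiotic for full effect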
CCHFV vOTU inh: CCHFV vOTU protease inhibitors, primary screen, biochemical, Pep-AMC substrate, fluorescence | AID 651958, 2012 | actives 0.55% (n = 370,000) | Crimean-Congo hemorrhagic fever virus L polyprotein viral ovarian tumor (vOTU) protease … | inhibition, % at 11.5 µM; in the data active = inhibition above about 30%; also: 0% = vehicle wells with enzyme and 100% = no enzyme wells
Mtb bLac sens: beta-lactam sensitization of Mtb H37Rv, H37Rv | actives 0.27% (n = 330,000) | M. tuberculosis H37Rv growth with meropenem, percent inhibition | AID 434955, 2010 | inhibition, % at 25 µM; call rule not given here;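 also: growth measured after seven days incubation then overnight dye step; 0% = bacteria only wells and 100% = bacteria with antibiotic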
* = called active by the depositor.

`COc1ccc(Br)c(C(=O)OCc2cc(=O)oc3cc(C)ccc23)c1` gave SARS 3CLpro inh 3, MazF activator 86*, ugtP null kill 2, Sa RN4220 lethal 9, CCHFV vOTU inh 7 and Mtb bLac sens 6.
For CSc1nnc(N2C(=O)C(O)=C(C(=O)c3ccco3)C2c2ccccc2)s1 (configuration not stated) the results were SARS 3CLpro inh -5, MazF activator 54*, ugtP null kill 6, Sa RN4220 lethal 25, CCHFV vOTU inh 16 and Mtb bLac sens 8.
O=C1C=C(c2ccc3ncccc3c2)CC(c2ccc(Cl)cc2)C1 (configuration not stated) was read as ugtP null kill 14 and Sa RN4220 lethal -1.
CCN1CC2C3C(=O)N(C)C(=O)C3[C@](Cc3ccccc3)(C1=O)N2C(=O)c1ccc(C)cc1 (some centres not stated) was read as ugtP null kill 3 and Sa RN4220 lethal 2.
For O=C(NN=Cc1cccnc1)c1cc2ccccc2cc1O the results were ugtP null kill -6 and Sa RN4220 lethal 7.
Cc1cccc(Nc2nc(-c3sc(C)nc3C)cs2)c1 was read as SARS 3CLpro inh 0, MazF activator -33, ugtP null kill 90*, Sa RN4220 lethal -7, CCHFV vOTU inh 6 and Mtb bLac sens 78.
For Cc1cccc(C(=O)NC2c3ccccc3CC2O)n1 (configuration not stated) the results were ugtP null kill 2 and Sa RN4220 lethal 4.
O=[N+]([O-])c1ccc(/C=C/c2ccc3cccc(O)c3n2)cc1 was read as SARS 3CLpro inh 3, MazF activator 92*, ugtP null kill -10, Sa RN4220 lethal 6, CCHFV vOTU inh -2 and Mtb bLac sens 78.
`CC(=O)Nc1ccc(S(=O)(=O)c2ccc([N+](=O)[O-])cc2)cc1` gave SARS 3CLpro inh -6, MazF activator 8, ugtP null kill 72, Sa RN4220 lethal 97*, CCHFV vOTU inh 9 and Mtb bLac sens -4.
For CCn1c(/C=C/c2ccc(O)c(O)c2)nc2ccccc2c1=O the results were SARS 3CLpro inh 3, MazF activator 121*, ugtP null kill -2, Sa RN4220 lethal 13, CCHFV vOTU inh 5 and Mtb bLac sens 1.
For O=[N+]([O-])c1ccccc1-c1cc(-c2ccccc2)cc(-c2ccccc2)[n+]1Cc1ccccc1Cl the results were MazF activator 22, ugtP null kill 98*, Sa RN4220 lethal 86*, CCHFV vOTU inh 4 and Mtb bLac sens 100.
For CCCCCCCCCCCCCCCC[n+]1cccc(C(=O)N(CC)CC)c1 the results were SARS 3CLpro inh 4, MazF activator -20, ugtP null kill 100*, Sa RN4220 lethal 100*, CCHFV vOTU inh 22 and Mtb bLac sens 93.
Cc1cc(C)nc(NS(=O)(=O)c2ccc(NC(=S)NC(=O)CC(C)C)cc2)n1 was read as SARS 3CLpro inh -1, MazF activator 1, ugtP null kill 84*, Sa RN4220 lethal 4, CCHFV vOTU inh 13 and Mtb bLac sens -8.
`Cc1cc(-n2nnc3ccccc32)nc2ccccc12` gave SARS 3CLpro inh -4, MazF activator 4, ugtP null kill -11, Sa RN4220 lethal 9, CCHFV vOTU inh -5 and Mtb bLac sens -6.
Screening COc1cccc(-c2cnc3c(NC=O)cc(-c4cccc(C(=O)N(C)C)c4)cn23)c1 returned CCHFV vOTU inh 7.
`COc1ccc(-c2n[nH]c(=S)n2N=C/C=C/c2ccccc2OC)cc1` gave ugtP null kill -13 and Sa RN4220 lethal 9.
Screening COc1ccc2nc(C)cc(SCC(=O)NNC(=O)COc3cccc4ccccc34)c2c1 returned SARS 3CLpro inh 2, MazF activator 3, ugtP null kill 6, Sa RN4220 lethal 5, CCHFV vOTU inh -8 and Mtb bLac sens 1.
Screening N#Cc1c(-c2ccccc2)cc(-c2ccc(O)cc2)nc1N returned SARS 3CLpro inh 6, MazF activator 6, ugtP null kill -2, Sa RN4220 lethal 2, CCHFV vOTU inh -17 and Mtb bLac sens 42.

Compound activity from PubChem.
